Assay results from PubChem BioAssay AID720690 (Broad Institute, 2013).
Results with a measured potency or affinity are listed apart. The source made the active and inactive calls.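 The calls were made as follows: active = every repeat run showing a signal drop whose fitted half-maximal concentration is at most twice the top tested concentration; inconclusive = repeat runs disagree, or flat partial drop, or poor fit; inactive = the rest.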

experiment: HEK293T cytotoxicity, dose response, cytotoxicity control for miR-122 modulator project, cell-based, activator set, cherry-pick (AID 720690); settings: HEK293T viability, CellTiter-Glo luminescence, 48 h; series mostly up to 26 µM

| SMILES | outcome |
| --- | --- |
| CNC(=O)C[C@H]1CC[C@@H]2[C@H](COc3ccc(NC(=O)Nc4ccccc4OC)cc3C(=O)N2C)O1 | inactive |
| COC(=O)C[C@H]1CC[C@@H]2[C@@H](COc3ccc(NC(=O)c4cscn4)cc3C(=O)N2C)O1 | inactive |
| CN(C[C@H]1N[C@@H](CO)[C@H]1c1ccc(-c2ccccc2)cc1)C(=O)C1CCC1 | inactive |
| CCNC(=O)C[C@H]1CC[C@H]2[C@H](COc3ccc(NS(C)(=O)=O)cc3C(=O)N2C)O1 | inactive |
| C/C(=N\Nc1cc(N2CCCCC2)nc(C)n1)c1ccc(Br)cc1 | inactive |
| COc1ccc(CN2CCOC2=O)cc1OC | inactive |
| CN1C(=O)c2cc(NC(=O)c3ccc4c(c3)OCO4)ccc2OC[C@@H]2O[C@@H](CC(=O)O)CC[C@@H]21 | inactive |
| CN1C(=O)c2cc(NC(=O)c3cccs3)ccc2OC[C@@H]2O[C@@H](CC(=O)NCCN3CCCCC3)CC[C@H]21 | inactive |
| Cc1cccc(C)c1NC(=O)CSCC(=O)c1ccc(O)c(O)c1 | inactive |
| C/C=C/c1ccc([C@@H]2[C@@H](CO)N(S(C)(=O)=O)[C@H]2CN(C)C(=O)CC)cc1 | inactive |
| C/C=C/c1ccc2c(c1)O[C@H](CN(C)C(=O)Cc1cccnc1)[C@H](C)CN([C@H](C)CO)S2(=O)=O | inactive |
| CNC(=O)C[C@@H]1CC[C@@H]2[C@H](COc3ccc(NC(=O)NC(C)C)cc3C(=O)N2C)O1 | inactive |
| CCCNC(=O)N1[C@H](CO)[C@@H](c2ccccc2)[C@H]1CNC(=O)c1ccccc1 | inactive |
| CC(C)NC(=O)N1C[C@@H]2[C@H](c3ccccc31)[C@@H](CO)N2C(=O)c1cccnc1 | inactive |
| CC(=O)N1[C@H](CNC(=O)C2CC2)[C@H](c2ccc(-c3cccc(F)c3)cc2)[C@@H]1CO | inactive |
| COCC(=O)NC[C@@H]1[C@H](c2ccc(C3=CCCC3)cc2)[C@H](CO)N1C(=O)C1CC1 | inactive |
| CN(C)CCNc1ncnc2c1sc1nc(N3CCOCC3)c3c(c12)CC(C)(C)SC3 | inactive |
| Cc1ccc(NCC(=O)c2ccccc2)cc1Cl | inactive |
| COc1cccc(-c2ccc3c(c2)O[C@H](CN(C)C(=O)C2CCOCC2)[C@H](C)CN([C@@H](C)CO)S3(=O)=O)c1 | inactive |
| Cc1cc2n(n1)C(c1cn(-c3ccccc3)nc1C)Nc1c(C)cccc1-2 (stereo not given) | inactive |

| SMILES | outcome |
| --- | --- |
| CNC(=O)C[C@H]1CC[C@@H]2[C@@H](COc3ccc(NC(=O)c4cccc(OC)c4)cc3C(=O)N2C)O1 | inactive |
| C[C@H]1CN([C@@H](C)CO)S(=O)(=O)c2ccc(C3=CCCC3)cc2O[C@H]1CN(C)Cc1cccnc1 | inactive |
| COCC(=O)N(C)C[C@H]1Oc2cc(-c3ccccc3F)ccc2S(=O)(=O)N([C@H](C)CO)C[C@H]1C | inactive |
| CC1(C)CC(=O)c2cnc(NC(=O)c3ccco3)nc2C1 | inactive |
| CC(=O)Nc1ccc2c(c1)C(=O)N(C)[C@H]1CC[C@H](CC(=O)NC3CCCCC3)O[C@@H]1CO2 | inactive |
| COc1ccc(CN2CCN(Cc3cccn3-c3ncccn3)CC2CCO)c(C)c1C (stereo not given) | inactive |
| CCOc1ccc(C(CCc2ccccc2)NC(=O)c2ccccc2F)cc1OCC (stereo not given) | inactive |
| COc1cc2nc(C3CCC3)n(NC(=O)C3CCCC(OC)C3)c(=O)c2cc1OC (stereo not given) | inactive |
| CCOC(=O)CSc1nnnn1-c1cccc2ccccc12 | inactive |
| CCCNC(=O)Nc1ccc2c(c1)C(=O)N(C)[C@@H]1CC[C@@H](CC(=O)NCC3CCCCC3)O[C@H]1CO2 | inactive |
| COc1cccc(C(=O)Nc2ccc3c(c2)C(=O)N(C)[C@@H]2CC[C@@H](CC(=O)NCc4ccc(F)cc4)O[C@@H]2CO3)c1 | inactive |
| c1ccc(CCNc2nnnn2-c2ccccc2)cc1 | inactive |
| CC(C)N(C[C@H]1[C@H](c2ccccc2)[C@@H](CO)N1S(C)(=O)=O)C(=O)CN(C)C | inactive |
| CCCC(NS(=O)(=O)c1ccc(Br)cc1)C(=O)O (stereo not given) | inactive |
| CN1C(=O)c2cc(NC(=O)c3cccc(F)c3)ccc2OC[C@@H]2O[C@H](CC(=O)O)CC[C@@H]21 | inactive |
| COCC(=O)N1[C@H](CO)[C@H]2c3ccccc3N(C(=O)C3CC3)C[C@H]21 | inactive |
| C[C@H](CO)N1C[C@H](C)[C@H](CN(C)S(=O)(=O)c2ccc(F)cc2)Oc2ccc(NS(C)(=O)=O)cc2C1=O | inactive |
| COCC(=O)Nc1ccc2c(c1)C(=O)N(C)[C@@H]1CC[C@@H](CC(=O)OC)O[C@@H]1CO2 | inactive |
| C/C=C/c1ccc([C@@H]2[C@@H](CO)N(C(=O)Cc3cccnc3)[C@H]2CNC(C)=O)cc1 | inactive |
| CN1C(=O)c2cc(NC(=O)c3ccno3)ccc2OC[C@H]2O[C@@H](CC(=O)NCC3CC3)CC[C@@H]21 | inactive |
